Reference: PubChem BioAssay (NCATS)
“And” between values parts separate entries of the source, which are not always exact repeats. Equal values may be shown once. Results filed as inconclusive are left out. Where a call stands in place of a potency, no number is given. The source made the active and inactive calls. Unless noted, calls come from the whole dose curve; as a rule, active = well fitted curve in the direction sought with a large enough effect; inconclusive = small, poorly fitted or top-dose-only effect, or another doubt; inactive = no such curve, though single readings can be large; an effect the other way counts as inactive or inconclusive.

Tests used:
[1] = Cell Viability - LYMP2-001 (AID 921); conditions: LYMP2-001 lymphoblastoid cell viability; series mostly up to 92.2 µM;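 note: cells exposed to compound for 24 h at 37 °C; nearly all actives have a fitted effect of over 70% in size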
Outline: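 qHTS, 1536-well; lymphoblastoid cells, 24 hr compound, 37 C; ATP by CellTiter-Glo, 30 min RT; luminescence; Hill-fit AC50.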

[2] = MultiTox-Fluor Cytotoxicity Assay - LYMP1-001 - Live Cells (AID 947); conditions: LYMP1-001 lymphoblastoid cells, live-cell protease fluorescence viability; series mostly up to 92.2 µM
[3] = MultiTox-Fluor Cytotoxicity Assay - LYMP1-002 - Live Cells (AID 955); conditions: LYMP1-002 lymphoblastoid live-cell protease fluorescence viability; series mostly up to 46.1 µM
Outline: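 After 16 h compound exposure at 37 C, live LYMP1-002 lymphoblastoid cells (2500/well) were quantified by cleavage of cell-permeant GF-AFC substrate, read at 405/510 nm after 60 min. Concentration-response fitted with Hill equation for AC50.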

[4] = MultiTox-Fluor Cytotoxicity Assay - LYMP1-003 - Live Cells (AID 962); conditions: LYMP1-003 lymphoblastoid cells, MultiTox-Fluor live-cell protease fluorescence; series mostly up to 92.2 µM;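 note: cytotoxic hits lower the live-cell protease signal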
Outline: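 Live-cell protease activity (GF-AFC substrate, 405/510 nm, 60 min at room temperature) after 16 h, 37 C compound exposure of human lymphoblastoid LYMP1-003 cells; concentration-response fitted to the Hill equation for AC50.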

[5] = biological target: Peroxisome proliferator-activated receptor gamma (Homo sapiens) (UniProt P37231); test: qHTS assay for small molecule antagonists of peroxisome proliferator-activated receptor gamma signaling (AID 588537; active = well fitted inhibition curve with a large enough effect in the signal ratio, with a control signal flat, not every such curve was filed as active; the % refers to the signal ratio;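 note: reporter cells co-stimulated with 50 nM rosiglitazone agonist during compound treatment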); conditions: HEK293 PPARg-UAS-bla, beta-lactamase ratio, antagonist mode; series mostly up to 76.8 µM
Outline: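 Fluorescence at 460 and 530 nm (405 nm excitation) reported beta-lactamase cleavage of CCF4 after 2 h room-temperature loading. HEK293 reporter cells in 1% charcoal/dextran-treated FBS had received compound and rosiglitazone for 16 h.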

[6] = biological target: Vitamin D3 receptor (Homo sapiens) (UniProt P11473); test: qHTS assay for small molecule antagonists of vitamin D receptor signaling (AID 588541; calls by dose curve;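 note: receptor activated by calcitriol during compound treatment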); conditions: HEK293T VDR-UAS-bla, beta-lactamase ratio, antagonist mode; series mostly up to 76.7 µM
Outline: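 VDR-UAS-bla HEK293T cells in 2% charcoal-stripped FBS were stimulated with 1-alpha,25-dihydroxyvitamin D3 (3 nM final) plus compound for 16 h at 37 C. The beta-lactamase CCF4 readout was normalized to 50 nM agonist and DMSO, and Hill fits gave IC50.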

[7] = biological target: Vitamin D3 receptor (Homo sapiens) (UniProt P11473); test: qHTS assay for small molecule agonists of vitamin D receptor signaling (AID 588543; calls by dose curve); conditions: HEK293T VDR-UAS-bla, beta-lactamase ratio, 16 h; series mostly up to 76.8 µM
Outline: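 qHTS in agonist mode: compound titrations stimulate a VDR-driven β-lactamase reporter in HEK293T cells over 16 h at 37 °C. Response normalized to 50 nM 1α,25-dihydroxyvitamin D3 = 100%, DMSO = 0%; Hill fitting gives EC50 and maximal response.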

[8] = qHTS assay for small molecule agonists of retinoid X receptor alpha signaling (AID 588544); conditions: HEK293T RXRa-UAS-bla, beta-lactamase reporter, 18 h; 530 nm emission
[9] = biological target: Thyroid hormone receptor beta (Homo sapiens) (UniProt P10828); test: qHTS assay for small molecule agonists of thyroid hormone receptor beta signaling (AID 588545; calls by dose curve); conditions: TR-UAS-bla GripTite HEK 293, beta-lactamase ratio, agonist mode, 18 h; series mostly up to 76.7 µM
Outline: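 Beta-lactamase reporter activity under TR response element control is measured in HEK 293 cells after 18 hrs compound exposure. Signal is ratiometric CCF4 fluorescence, 460/530 nm.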

[10] = qHTS assay for small molecule antagonists of retinoid X receptor alpha signaling (AID 588546; active = well fitted inhibition curve with a large enough effect in the signal ratio, with a control signal flat, not every such curve was filed as active; the % refers to the signal ratio;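 note: cells stimulated with 9-cis-retinoic acid as agonist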); conditions: HEK293T RXRa-UAS-bla, beta-lactamase ratio, antagonist mode; measured here: W530 green channel, cytotoxicity proxy
Outline: (§1)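 Beta-lactamase reporter inhibition, read as CCF4 fluorescence ratio (ex 405, em 460/530 nm) after 2 h at RT. HEK293T UAS-bla cells, 2500/well, were stimulated with 9-cis-RA at 500 or 100 nM final alongside test compound for 18 h at 37 C.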

[11] = biological target: Retinoic acid receptor RXR-alpha (Homo sapiens) (UniProt P19793); test: as above; conditions: HEK293T RXRa-UAS-bla, beta-lactamase ratio, antagonist mode
Outline: as §1

[12] = biological target: Thyroid hormone receptor beta (Homo sapiens) (UniProt P10828); test: qHTS assay for small molecule antagonists of thyroid hormone receptor beta signaling (AID 588547; active = well fitted inhibition curve with a large enough effect in the signal ratio, with a control signal flat, not every such curve was filed as active; the % refers to the signal ratio;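 note: cells stimulated with 0.4 nM T3 agonist during compound exposure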); conditions: TR-UAS-bla HEK293, beta-lactamase ratio, antagonist mode, 18 h
Outline: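 TR-UAS-bla GripTite HEK293 cells in 2% charcoal/dextran FBS medium; compounds 0.59 nM to 92 uM with T3 at 0.4nM final, 18 h at 37 C. Beta-lactamase read by CCF4 fluorescence (460/530 nm); Hill fits gave IC50 and efficacy.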

[13] = biological target: Voltage-gated inwardly rectifying potassium channel KCNH2 (Homo sapiens) (UniProt Q12809); test: qHTS Assay for Small Molecule Inhibitors of the Human hERG Channel Activity (AID 588834); conditions: U2OS BacMam hERG, FluxOR thallium flux fluorescence; series mostly up to 92.2 µM;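 note: U2OS cells transduced with hERG by BacMam; top concentration of the series differs between compounds; lower thallium flux fluorescence means stronger hERG block; nearly all actives have a fitted effect of over 50% in size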
Outline: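 Cells were infected with hERG-BacMam virus for 4 hrs at room temperature, grown overnight, then seeded at 2000/well. After dye loading and roughly 10 min compound treatment, thallium influx was triggered and fluorescence recorded.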

[14] = qHTS assay for small molecule activators of the nuclear factor-kappa B (NF-kB) signaling pathway (AID 651749; active = well fitted activation curve with a large enough effect in the signal ratio; the % refers to the signal ratio); conditions: NF-kB-bla ME-180 cells, beta-lactamase FRET ratio, 16 h; stronger effect = higher value
Outline: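 In this qHTS format, compounds acting as activators increase NF-kB-driven beta-lactamase in ME-180 cells, measured as disrupted FRET after 16 hr exposure at 37C and 5% CO2.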

[15] = biological target: Tumor necrosis factor (Homo sapiens) (UniProt P01375); test: qHTS assay to identify small molecules that stimulate Tumor Necrosis Factor-alpha (TNF-alpha) secretion (AID 651757; active = well fitted curve in the direction sought with a large enough effect in the signal ratio; the % refers to the signal ratio); conditions: Human cells, HTRF 665/615 ratio; series mostly up to 92.2 µM
Outline: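 Secreted TNF-alpha quantified by TR-FRET sandwich of two labeled anti-TNF-alpha antibodies, incubated 3 hr at room temperature. Preceded by 17 hr, 37 C compound treatment of THP-1 cells at 3000 cells/well.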

[16] = qHTS assay to identify small molecules that stimulate interleukin-8 (IL-8) secretion (AID 651758; active = well fitted activation curve with a large enough effect in the signal ratio; the % refers to the signal ratio); conditions: HTRF ratio (665/615); series mostly up to 92.2 µM
Outline: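 Compounds are added to THP-1 cells (2000 per well) and left 16 hrs at 37 C. A labeled anti-IL-8 antibody pair is then added, and IL-8 secretion is measured by time-resolved FRET after 1-3 hrs at room temperature.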

[17] = qHTS assay for small molecule agonists of the antioxidant response element (ARE) signaling pathway measured by Nrf2-dependant transcriptional activity - cell viability counter screen (AID 720653; active = well fitted curve in the direction sought with a large enough effect in the repeat runs; an effect the other way counts as inactive or inconclusive); conditions: ARE-bla HepG2 viability, CellTiter-Glo ATP luminescence, 16 h; max response: stronger effect = lower value
Outline: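 ARE-bla HepG2 cells treated with compounds for 16 h at 37C; this counter screen measures viability as intracellular ATP by CellTiter-Glo luminescence after 30 min at room temperature.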

[18] = qHTS assay for cell viability of the p53RE-bla HCT-116 cell line (AID 743292); conditions: p53RE-bla HCT-116 viability, ATP luminescence, 16 h; series mostly up to 95 µM; note: nearly all actives have a fitted effect of over 55% in size
Outline: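 CellSensor p53RE-bla HCT-116 cells, 4,000/well, preincubated 5 h at 37 C, then exposed to compounds in DMSO for 16 h at 37 C. Viability read as CellTiter-Glo luminescence (intracellular ATP) after 30 min at room temperature.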

[19] = biological target: Nuclear receptor subfamily 1 group I member 2 (Rattus norvegicus) (UniProt Q9R1A7); test: qHTS assay for small molecule activators of the rat pregnane X receptor (rPXR) signaling pathway (AID 651751; call rule not given here); conditions: rPXR reporter cells, luciferase (One-Glo), 24 h
[20] = Confirmation and Secondary Assay for Modulators of Hemoglobin Beta Chain Splicing at IVS2 654 locus (AID 910); conditions: HeLa EGFP-654 splicing reporter, GFP fluorescence, 48 h; series mostly up to 38.3 µM;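 note: HeLa cells stably carrying EGFP split by mutant beta-globin IVS2-654 intron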
Outline: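 HeLa cells stably expressing EGFP interrupted by β-globin IVS2-654 intron, seeded overnight in Opti-MEM/2% FCS, then treated 2 days at 37 °C. Restored splicing read as total peak GFP intensity per well by laser scanning cytometry (488 nm excitation, 500–520 nm emission); 500 nM antisense PNA as control.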

Chain of Vitamin D3 receptor (Homo sapiens) (P11473 whole entry, looked up): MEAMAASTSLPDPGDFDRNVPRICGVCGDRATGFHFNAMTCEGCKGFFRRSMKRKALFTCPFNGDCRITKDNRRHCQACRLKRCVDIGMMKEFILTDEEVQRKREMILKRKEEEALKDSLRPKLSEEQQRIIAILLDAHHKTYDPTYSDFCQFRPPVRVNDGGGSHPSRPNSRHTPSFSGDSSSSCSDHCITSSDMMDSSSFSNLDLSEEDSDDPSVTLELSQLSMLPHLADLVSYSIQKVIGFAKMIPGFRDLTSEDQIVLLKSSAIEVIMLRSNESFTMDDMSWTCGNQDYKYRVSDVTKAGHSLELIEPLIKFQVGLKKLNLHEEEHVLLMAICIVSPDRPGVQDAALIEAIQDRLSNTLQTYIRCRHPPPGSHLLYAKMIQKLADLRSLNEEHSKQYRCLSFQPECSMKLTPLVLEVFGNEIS
Chain of Thyroid hormone receptor beta (Homo sapiens) (P10828 whole entry, looked up): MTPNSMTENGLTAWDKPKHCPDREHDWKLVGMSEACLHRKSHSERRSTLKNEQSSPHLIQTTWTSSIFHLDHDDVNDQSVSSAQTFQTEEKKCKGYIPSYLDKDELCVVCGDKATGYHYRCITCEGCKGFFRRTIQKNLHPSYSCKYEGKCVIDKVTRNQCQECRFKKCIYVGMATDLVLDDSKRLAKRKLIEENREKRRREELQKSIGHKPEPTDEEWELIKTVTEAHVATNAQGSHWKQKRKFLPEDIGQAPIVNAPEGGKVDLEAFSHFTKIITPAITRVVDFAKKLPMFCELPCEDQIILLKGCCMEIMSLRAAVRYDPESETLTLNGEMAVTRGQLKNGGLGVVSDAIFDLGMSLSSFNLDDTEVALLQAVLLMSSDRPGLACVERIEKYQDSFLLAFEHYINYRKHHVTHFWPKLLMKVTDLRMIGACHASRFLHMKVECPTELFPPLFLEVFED
Chain of Nuclear receptor subfamily 1 group I member 2 (Rattus norvegicus) (Q9R1A7 whole entry, looked up): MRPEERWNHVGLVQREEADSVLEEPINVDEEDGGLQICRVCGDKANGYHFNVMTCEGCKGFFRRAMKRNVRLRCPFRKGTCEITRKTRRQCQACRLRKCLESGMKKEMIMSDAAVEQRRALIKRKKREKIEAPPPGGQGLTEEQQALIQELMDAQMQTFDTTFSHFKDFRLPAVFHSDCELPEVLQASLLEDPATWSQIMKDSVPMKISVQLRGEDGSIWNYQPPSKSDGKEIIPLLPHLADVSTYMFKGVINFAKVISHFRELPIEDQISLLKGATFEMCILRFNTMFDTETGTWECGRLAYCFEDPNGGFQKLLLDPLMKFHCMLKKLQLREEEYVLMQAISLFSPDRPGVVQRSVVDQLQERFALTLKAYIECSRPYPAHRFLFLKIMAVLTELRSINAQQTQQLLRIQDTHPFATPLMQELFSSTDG
Chain of Retinoic acid receptor RXR-alpha (Homo sapiens) (P19793 whole entry, looked up): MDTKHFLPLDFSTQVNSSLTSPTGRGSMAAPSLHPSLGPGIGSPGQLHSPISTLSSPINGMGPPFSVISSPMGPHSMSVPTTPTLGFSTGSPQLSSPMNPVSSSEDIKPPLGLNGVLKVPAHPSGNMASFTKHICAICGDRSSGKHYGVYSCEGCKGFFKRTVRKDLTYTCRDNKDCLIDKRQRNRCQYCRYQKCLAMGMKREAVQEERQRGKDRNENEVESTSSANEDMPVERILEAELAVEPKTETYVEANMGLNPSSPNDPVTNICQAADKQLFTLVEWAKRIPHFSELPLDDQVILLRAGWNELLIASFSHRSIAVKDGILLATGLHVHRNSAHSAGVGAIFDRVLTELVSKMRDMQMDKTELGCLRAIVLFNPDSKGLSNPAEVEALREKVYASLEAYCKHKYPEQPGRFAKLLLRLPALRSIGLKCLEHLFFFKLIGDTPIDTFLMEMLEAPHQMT
Chain of Voltage-gated inwardly rectifying potassium channel KCNH2 (Homo sapiens) (Q12809 whole entry, looked up): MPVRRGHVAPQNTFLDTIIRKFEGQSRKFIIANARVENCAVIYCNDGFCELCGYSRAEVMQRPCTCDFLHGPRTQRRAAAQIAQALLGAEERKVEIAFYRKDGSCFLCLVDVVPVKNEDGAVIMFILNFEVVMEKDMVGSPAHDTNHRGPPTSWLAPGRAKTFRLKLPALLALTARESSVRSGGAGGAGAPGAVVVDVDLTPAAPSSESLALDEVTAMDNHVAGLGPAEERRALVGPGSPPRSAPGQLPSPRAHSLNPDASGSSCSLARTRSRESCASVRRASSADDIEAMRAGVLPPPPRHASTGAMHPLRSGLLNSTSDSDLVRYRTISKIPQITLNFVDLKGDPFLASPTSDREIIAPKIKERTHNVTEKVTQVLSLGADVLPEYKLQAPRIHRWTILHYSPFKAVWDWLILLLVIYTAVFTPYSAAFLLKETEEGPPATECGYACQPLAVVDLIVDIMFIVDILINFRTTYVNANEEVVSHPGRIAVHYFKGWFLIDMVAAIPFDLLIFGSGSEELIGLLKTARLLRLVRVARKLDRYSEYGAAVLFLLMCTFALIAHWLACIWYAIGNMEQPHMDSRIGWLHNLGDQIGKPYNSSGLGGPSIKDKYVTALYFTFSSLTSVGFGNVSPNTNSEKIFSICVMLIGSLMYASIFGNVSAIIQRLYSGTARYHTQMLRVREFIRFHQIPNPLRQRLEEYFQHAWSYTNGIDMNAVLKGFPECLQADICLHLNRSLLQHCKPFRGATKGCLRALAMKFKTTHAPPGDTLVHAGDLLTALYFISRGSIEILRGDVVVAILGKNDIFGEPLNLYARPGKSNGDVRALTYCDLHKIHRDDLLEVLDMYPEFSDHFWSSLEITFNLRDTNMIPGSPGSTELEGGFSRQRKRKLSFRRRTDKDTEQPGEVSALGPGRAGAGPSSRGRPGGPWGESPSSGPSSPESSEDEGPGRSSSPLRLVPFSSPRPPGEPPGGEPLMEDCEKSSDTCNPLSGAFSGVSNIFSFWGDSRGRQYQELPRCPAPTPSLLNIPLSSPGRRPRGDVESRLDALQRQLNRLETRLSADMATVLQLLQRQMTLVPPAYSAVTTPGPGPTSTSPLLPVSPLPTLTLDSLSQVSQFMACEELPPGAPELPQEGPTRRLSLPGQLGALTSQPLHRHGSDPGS
Chain of Tumor necrosis factor (Homo sapiens) (P01375 whole entry, looked up): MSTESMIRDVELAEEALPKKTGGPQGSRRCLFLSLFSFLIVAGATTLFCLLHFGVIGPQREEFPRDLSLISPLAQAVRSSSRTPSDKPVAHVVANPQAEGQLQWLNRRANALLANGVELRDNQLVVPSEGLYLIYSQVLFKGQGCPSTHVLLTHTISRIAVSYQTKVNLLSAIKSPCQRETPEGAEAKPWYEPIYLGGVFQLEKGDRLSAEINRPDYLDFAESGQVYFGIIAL
Chain of Peroxisome proliferator-activated receptor gamma (Homo sapiens) (P37231 whole entry, looked up): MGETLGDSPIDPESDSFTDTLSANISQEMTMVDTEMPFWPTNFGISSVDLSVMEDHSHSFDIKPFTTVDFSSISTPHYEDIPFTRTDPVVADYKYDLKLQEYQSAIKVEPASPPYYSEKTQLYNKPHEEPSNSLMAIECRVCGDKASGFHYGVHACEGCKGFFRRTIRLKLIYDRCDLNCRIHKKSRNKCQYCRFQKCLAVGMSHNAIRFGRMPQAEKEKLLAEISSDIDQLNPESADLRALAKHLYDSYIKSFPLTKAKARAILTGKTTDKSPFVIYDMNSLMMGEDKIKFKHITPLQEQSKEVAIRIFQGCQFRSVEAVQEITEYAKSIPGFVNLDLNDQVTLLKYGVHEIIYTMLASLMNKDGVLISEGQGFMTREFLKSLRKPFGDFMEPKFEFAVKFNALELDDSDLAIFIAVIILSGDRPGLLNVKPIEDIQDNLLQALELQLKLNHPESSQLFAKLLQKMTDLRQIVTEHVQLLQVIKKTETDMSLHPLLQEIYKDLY

Row | Compound | Potency [1] | Potency [2] | outcome [3] | Potency [4] | Potency [5] | Potency [6] | Potency [7] | max response [8] | Potency [9] | max response [10] | max response [11] | activity change % (negative = inhibition) [12] | Potency [13] | activation [14] | Potency [15] | Potency [16] | max response [17] | Potency [18] | max response [19] | outcome [20]
1 | CC(CCC(=O)O)(c1ccc(O)cc1)c1ccc(O)cc1 | inactive | inactive | inactive | inactive | inactive | inactive | inactive | -8.9% and -10.2% | inactive | 0.685% and -9.17% | 11.2% (inactive) and 0.834% (inactive) | -0.624% (inactive) | inactive | 0.0681% (inactive) and 0.181% (inactive) | inactive | inactive | -5.33% (inactive) and -3.83% (inactive) | inactive | -1.81% (inactive) and -3.54% (inactive) | –
2 | Cc1cccc(CNc2nc(-c3cccnc3)nc3ccccc23)c1 | – | – | – | – | – | – | – | – | – | – | – | – | – | – | – | – | – | – | – | inactive
